TEAD-YAP inh: TEAD-YAP interaction inhibition; AID 1259422; actives 1.4% (n = 640,000); HEK-TIYL cells, TEAD-Gal4/YAP UAS-luciferase luminescence; inhibition, % at 9.12 µM; in the data active = inhibition above about 32%;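 also: 0% = median of test compound wells and 100% = reference inhibitor wells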
GPR151 ag: activates the human receptor GPR151; actives 1% (n = 650,000); activation, % at 11.2 µM; PathHunter beta-arrestin GPR151 cells, luminescence; Q8TDV0; in the data active = activation above about 4.9%;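 also: 0% = median of compound wells and 100% = cells with positive control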
Target sequence (Q8TDV0 whole entry, looked up): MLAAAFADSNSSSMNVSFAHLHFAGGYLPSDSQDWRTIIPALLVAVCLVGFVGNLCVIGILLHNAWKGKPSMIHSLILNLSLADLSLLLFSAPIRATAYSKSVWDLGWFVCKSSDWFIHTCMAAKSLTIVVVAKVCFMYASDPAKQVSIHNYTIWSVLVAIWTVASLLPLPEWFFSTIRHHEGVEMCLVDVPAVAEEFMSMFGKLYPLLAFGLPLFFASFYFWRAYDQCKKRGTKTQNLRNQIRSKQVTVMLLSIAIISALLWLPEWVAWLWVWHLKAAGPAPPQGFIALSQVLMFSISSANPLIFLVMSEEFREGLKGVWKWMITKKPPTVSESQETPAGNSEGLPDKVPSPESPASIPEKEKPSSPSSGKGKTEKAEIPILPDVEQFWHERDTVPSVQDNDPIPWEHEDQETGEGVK
FBW7 act: activators of human E3 ligase FBW7 | Q969H0 | AID 1259310 | AlphaScreen FBW7–phospho-cyclin E peptide binding, activator screen | actives 0.13% (n = 650,000) | normalized activity (activation), % at 26.1 µM; in the data active = normalized activity above about 1.9%;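 also: purified mutant Fbw7 with reduced substrate affinity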
MITF inh: blocks human microphthalmia-associated transcription factor. O75030. AlphaScreen MITF homodimerization, bead proximity signal. inhibition, % at 2.6 µM. actives 0.91% (n = 650,000). AID 1259374; in the data active = inhibition above about 50%;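 also: 0% = vehicle wells with protein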
MITF inh conf: confirmation of human MITF inhibitors; shares compounds with MITF inh; AlphaScreen MITF homodimerization, biotin/His-MITF beads; inhibition, % at 2.6 µM; actives 16% (n = 4,700);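 active = inhibition above a cutoff derived from the DMSO control wells, cut at about 28% in these data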;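 also: 0% = MITF dimer wells with DMSO only; inhibitors lower the bead chemiluminescence by keeping MITF from dimerizing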
AS interf DR: counter-screen: compounds optically interfering with AlphaScreen | shares compounds with MITF inh | AlphaScreen optical interference counterscreen, cell-free | IC50, µM | actives 6% (n = 480); call rule not given here
AlphaScreen intf2: AlphaScreen optical interference, counter-screen | LysRS AlphaScreen counterscreen, signal interference, triplicate | shares compounds with MITF inh | AID 1259376 | actives 7.6% (n = 4,700) | inhibition, % at 2.6 µM;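 active = inhibition above a cutoff derived from the DMSO control wells, cut at about 30% in these data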
An asterisk follows results filed as active; · = no result shown. Shown are actives, neighbours in structure and some others; about 3.5% of the full set was active somewhere.

SMILES | TEAD-YAP inh | GPR151 ag | FBW7 act | MITF inh | MITF inh conf | AlphaScreen intf2 | others
COC(=O)C1=C(C)NC(=S)NC1c1ccc(OCC(N)=O)cc1 (configuration not stated) | -3 | -1 | 1 | 3 | · | ·
Cc1cc(=O)[nH]c(N/N=C/c2c3ccccc3cc3ccccc23)n1 | -1 | -2 | 0 | 51* | 24 | -4
CCc1ccc(OCCCCCn2ccnc2)cc1 | 6 | 0 | 0 | 53* | -5 | -2
COc1ccc(-n2nc(C(=O)NCC(=O)NCCc3ccc(OC)c(OC)c3)c3ccccc3c2=O)cc1 | 17 | 0 | 1 | 2 | · | ·
Cc1ncc([N+](=O)[O-])n1S(=O)(=O)c1ccccc1 | 11 | 0 | 0 | 11 | · | ·
c1ccc(COc2ccccc2OCCNCCN2CCOCC2)cc1 | 6 | -1 | 0 | 66* | -6 | 11
O=C(C1CCCCC1)N1CCN(c2nccnc2NS(=O)(=O)c2cccnc2)CC1 | -4 | 0 | 0 | -17 | · | ·
O=[N+]([O-])OC12CC3CC(C1)CC([N+](=O)[O-])(C3)C2 | 9 | 0 | 0 | -28 | · | ·
N#Cc1ccc(N2C(=O)C3C4CCC(C4)C3C2=O)cc1 (configuration not stated) | 3 | 1 | 0 | 7 | · | ·
Cc1nc(-c2ccccc2)nc2[nH]c(-c3ccccc3)cc(=O)c12 | 12 | -1 | 0 | 8 | · | ·
COc1ccc(CN2CCN(Cc3ccc(OC)c(OC)c3)CC2)cc1 | 18 | 0 | 0 | 74* | -8 | -2
CCOC(=O)N1CCN(Cc2ccc(O)c3ncccc23)CC1 | 5 | 0 | -1 | 71* | 50* | 97*
Cn1nnc(-c2ccc(Nc3nccc(-c4ccc5nc(C6CC6)[nH]c(=O)c5c4)n3)cc2)n1 | 4 | 2 | 1 | 63* | 39* | -22 | AS interf DR=>6.5
Cc1ccc(CNC(=O)C2CCN(C(=O)N3CCOc4ccc(C)cc43)CC2)cc1 | 12 | -3 | 0 | 0 | · | ·
Cc1ccc(C2CC(=O)n3c(nc4ccccc43)N2)cc1 (configuration not stated) | -7 | 1 | 0 | 12 | · | ·
CC(C)(C)c1ccc(/C=C/C(=O)N2CCC(C(N)=O)CC2)cc1 | -13 | 1 | 0 | 65* | -6 | -10
CCOc1ccccc1CN1CCC(C(=O)NCCN2CCOCC2)CC1 | 1 | 0 | 0 | 52* | 4 | 16
COC(=O)C1=C(C)NC(=O)NC1c1cc2c(cc1Br)OCO2 (configuration not stated) | -8 | 1 | 0 | -17 | · | ·
COc1ccc(CCNC(=O)C2CCN(Cc3nc4ccccc4[nH]3)CC2)cc1 | 0 | 0 | -1 | 80* | 6 | 14
CC(C(=O)N/N=C/c1cc([N+](=O)[O-])ccc1O)n1nnc2ccccc21 (configuration not stated) | 6 | -1 | 0 | 86* | · | ·
CN(C)CCOc1ccc2ccccc2c1 | 0 | 0 | 0 | 76* | -17 | -3
CN(Cc1ccccc1)c1ncnc(N)c1[N+](=O)[O-] | 0 | -1 | 0 | 4 | · | ·
COc1ccccc1NC(=O)Cn1cnc2sc(C(=O)Nc3cc(F)ccc3C)c(C)c2c1=O | -5 | -1 | 1 | 17 | · | ·
Brc1c(OCCn2ccnc2)ccc2ccccc12 | 17 | 2 | 0 | 57* | -9 | 18
Cc1ccc(NC(=O)Cn2cnc3sc4c(c3c2=O)CCCC4)c(C)c1 | -2 | 0 | 0 | 9 | · | ·
SMILES | TEAD-YAP inh | GPR151 ag | FBW7 act | MITF inh | MITF inh conf | AlphaScreen intf2 | others
Cc1noc(C)c1-c1nc(NCc2nc3ccccc3[nH]2)c2ncn(C(C)C)c2n1 | 49* | 1 | 0 | -2 | · | ·
COc1ccc(/C=C\C(=O)Nc2c3c(nn2-c2ccc(C)cc2C)CSC3)cc1OC | -1 | -1 | 0 | -13 | · | ·
COc1cc(CN2CCC(N3CCOCC3)CC2)cc(OC)c1OC | -2 | 0 | 1 | 24 | · | ·
COc1ccc(/C=C/C(=O)C(C)(C)O)cc1 | -7 | 2 | 0 | 58* | -4 | 6
COc1ccc(-c2c(F)ccc3cnc(Nc4ccc(-n5cnc(N6CCOCC6)n5)cc4)nc23)cc1F | -10 | 0 | 0 | 56* | 21 | 26
CSc1ccc(Cc2nnc(NC(=O)C34CC5CC(CC(C5)C3)C4)o2)cc1 | 11 | -1 | 0 | 52* | -9 | 19
C1=CC2CC1CC2CN1CCN(CCCc2ccccc2)CC1 (configuration not stated) | 7 | -3 | 0 | 70* | 8 | 16
CN1CCN(CCOc2ccc(C(=O)c3ccccc3)cc2)CC1 | -17 | 3 | 1 | 81* | 3 | 0
CSc1ccc(CN2CCOc3ccc(CN4CCN(C(C)=O)CC4)cc3C2)cc1 | 37* | 1 | 0 | 88* | 3 | -2
CCCS(=O)(=O)N1CCN(Cc2cc(Br)ccc2OC)CC1 | 18 | -1 | 0 | 54* | 8 | 16
COc1ccc(S(=O)(=O)N(CC(=O)N(Cc2ccccc2)Cc2ccccc2)c2ccc(Cl)cc2)cc1 | -4 | 2 | 0 | -4 | · | ·
O=C(C1CCCN(Cc2ccc(Cl)cc2)C1)N1CCCCCC1 (configuration not stated) | 14 | 0 | 0 | 88* | -10 | -3
CCOc1ccc(CN2CCCC(C(=O)N3CCCC3)C2)cc1 (configuration not stated) | 0 | -1 | 0 | 68* | 4 | 15
CCOC(=O)C1CCCN(CC(=O)c2ccc(F)cc2)C1 (configuration not stated) | -12 | 2 | 0 | 69* | -14 | 8
CC(NC(=O)CCCn1c(=O)[nH]c2ccsc2c1=O)C12CC3CC(CC(C3)C1)C2 (configuration not stated) | -5 | 1 | 0 | 2 | · | ·
CC(=O)Nc1ccc(S(=O)(=O)Nc2sc3c(c2C(N)=O)CCC(C)C3)cc1 (configuration not stated) | 6 | -1 | 0 | 3 | · | ·
CCC(C)N1CCN(CC2CC3C=CC2C3)CC1 (configuration not stated) | -8 | 0 | 0 | 73* | -3 | 1
O=C(CSc1nnnn1C1CCCC1)c1ccccc1F | -62 | -2 | 0 | 116* | -8 | 24
CC(=O)c1cc(CN2CCCC(CNC(=O)CCc3ccccc3)C2)cs1 (configuration not stated) | 5 | -1 | 0 | 15 | · | ·
CCOC(=O)c1c(C)oc2ccc(NS(=O)(=O)c3ccc(Br)cc3)cc12 | -9 | 0 | 0 | -5 | · | ·
COc1ccc2sc(C)[n+](CC(=O)O)c2c1 | 2 | 0 | 0 | 2 | · | ·
O=C(COc1ccccc1)Nc1ccc(NC(=O)c2cccs2)cc1 | -1 | 1 | 0 | 51* | -16 | 1
CCCS(=O)(=O)N1CCN(Cc2ccccc2F)CC1 | 6 | 0 | 0 | 57* | 0 | -4

Screens deposited in PubChem by The Scripps Research Institute Molecular Screening Center.
